Values joined by “and” are separate entries in the source; they are usually repeats but may differ in a detail not shown here. Equal entries are not always repeated. Inconclusive results are not listed. Entries that show only a call come without a potency. A structure can be active in one record and inactive in another. Active and inactive are the calls of the source. Unless noted, calls follow the shape of the dose curve; as a rule, active = well fitted curve in the direction sought with a large enough effect in the repeat runs; inconclusive = weak or mixed curves; inactive = no such curve, though single readings can be large; an effect the other way counts as inactive or inconclusive.
Tests used:
[1] = qHTS assay to identify small molecule antagonists of the thyroid receptor (TR) signaling pathway - cell viability counter screen (AID 743064); also: nearly all actives have a fitted effect of over 50% in size
Outline: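 Same-well viability check: GH3.TRE-Luc cells stimulated with 1 nM T3 alongside test compound for 23.5 h, followed by CellTiter-Fluor fluorescence.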

[2] = qHTS assay to identify small molecule antagonists of the thyroid receptor (TR) signaling pathway (AID 743065); also: nearly all actives have a fitted effect of over 55% in size; also: potency is read from the fitted curve at half-maximal effect
Outline: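 GH3.TRE-Luc rat pituitary cells carrying two TR response elements driving luciferase were plated for 4 h, given compound plus 1 nM T3 (final), and incubated 23.5 h at 37 C. ONE-Glo luminescence measured reporter inhibition; CellTiter-Fluor fluorescence tracked cytotoxicity.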

[3] = tested on: thyroid hormone receptor (rat, GH3 cells); test: qHTS assay to identify small molecule agonists of the thyroid receptor (TR) signaling pathway (AID 743066; calls by dose curve; also: potency is read from the fitted curve at half-maximal effect)
[4] = qHTS assay to identify small molecule antagonists of the estrogen receptor alpha (ER-alpha) signaling pathway - cell viability counter screen (AID 743074; calls by dose curve; also: nearly all actives have a fitted effect of over 45% in size)
[5] = qHTS assay to identify small molecule antagonists of the estrogen receptor alpha (ER-alpha) signaling pathway using the BG1 cell line - cell viability counter screen (AID 743081);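 also: compound given together with 17beta-estradiol as the ER stimulus; series mostly up to about 70 µM; nearly all actives have a fitted effect of over 45% in size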
[6] = biological target: Aromatase (Homo sapiens) (UniProt P11511); test: qHTS assay to identify aromatase inhibitors (AID 743083); also: series mostly up to about 70 µM; nearly all actives have a fitted effect of over 55% in size
Chain of Aromatase (Homo sapiens) (P11511 whole entry, looked up): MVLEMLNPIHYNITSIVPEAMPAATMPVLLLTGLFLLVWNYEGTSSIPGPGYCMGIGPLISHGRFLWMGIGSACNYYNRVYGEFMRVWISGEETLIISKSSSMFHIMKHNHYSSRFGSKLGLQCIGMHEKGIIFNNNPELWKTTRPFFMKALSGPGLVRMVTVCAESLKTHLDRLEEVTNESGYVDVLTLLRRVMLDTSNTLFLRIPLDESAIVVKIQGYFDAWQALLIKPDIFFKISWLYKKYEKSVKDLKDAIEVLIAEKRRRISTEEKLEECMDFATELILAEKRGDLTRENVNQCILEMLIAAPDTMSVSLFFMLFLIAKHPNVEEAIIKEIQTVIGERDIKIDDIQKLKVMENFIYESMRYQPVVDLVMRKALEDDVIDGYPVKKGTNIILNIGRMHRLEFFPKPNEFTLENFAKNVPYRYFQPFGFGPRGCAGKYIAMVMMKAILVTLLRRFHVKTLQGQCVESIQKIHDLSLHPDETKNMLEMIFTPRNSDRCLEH

[7] = biological target: Estrogen receptor (Homo sapiens) (UniProt P03372); test: qHTS assay to identify small molecule antagonists of the estrogen receptor alpha (ER-alpha) signaling pathway (AID 743069; active = well fitted curve in the direction sought with a large enough effect in the signal ratio in the repeat runs, not every such curve was filed as active; the % refers to the signal ratio)
Chain of Estrogen receptor (Homo sapiens) (P03372 whole entry, looked up): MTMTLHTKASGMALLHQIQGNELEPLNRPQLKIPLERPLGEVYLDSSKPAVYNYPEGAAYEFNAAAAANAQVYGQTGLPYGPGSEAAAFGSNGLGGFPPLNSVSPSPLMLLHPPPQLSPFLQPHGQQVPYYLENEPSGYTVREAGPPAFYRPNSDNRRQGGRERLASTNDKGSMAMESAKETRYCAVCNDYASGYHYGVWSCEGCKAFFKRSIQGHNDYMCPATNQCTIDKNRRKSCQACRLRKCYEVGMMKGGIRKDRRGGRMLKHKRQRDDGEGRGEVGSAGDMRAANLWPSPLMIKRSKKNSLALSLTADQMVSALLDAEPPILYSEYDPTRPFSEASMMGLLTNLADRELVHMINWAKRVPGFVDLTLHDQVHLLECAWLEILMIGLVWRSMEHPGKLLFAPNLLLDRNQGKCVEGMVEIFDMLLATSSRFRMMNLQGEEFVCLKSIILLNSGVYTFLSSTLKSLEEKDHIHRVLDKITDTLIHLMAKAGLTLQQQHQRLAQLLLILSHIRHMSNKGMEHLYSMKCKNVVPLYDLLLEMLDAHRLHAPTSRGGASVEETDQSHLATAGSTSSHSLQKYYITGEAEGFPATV
Outline: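 Screening used a UAS-driven beta-lactamase reporter integrated into HEK293 cells expressing ER-alpha, stimulated with 17beta-estradiol alongside test compounds over 18 hr at 37C; signal came from LiveBLAzer B/G FRET fluorescence.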

[8] = biological target: Estrogen receptor (Homo sapiens) (UniProt P03372); test: qHTS assay to identify small molecule agonists of the estrogen receptor alpha (ER-alpha) signaling pathway (AID 743075; calls by dose curve)
[9] = biological target: Estrogen receptor (Homo sapiens) (UniProt P03372); test: qHTS assay to identify small molecule agonists of the estrogen receptor alpha (ER-alpha) signaling pathway using the BG1 cell line (AID 743079); also: nearly all actives have a fitted effect of over 20% in size
[10] = qHTS assay to identify small molecule antagonists of the estrogen receptor alpha (ER-alpha) signaling pathway using the BG1 cell line (AID 743080; calls by dose curve; also: series mostly up to about 70 µM; nearly all actives have a fitted effect of over 25% in size)
Outline: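 Antagonist mode: compounds in DMSO were pinned onto BG1-Luc-4E2 cells alongside 17beta-estradiol agonist, incubated 21.5 h, and ERE-driven luciferase measured with ONE-Glo. Cytotoxicity was multiplexed using CellTiter-Fluor fluorescence.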

SMILES | Potency [1] | Potency [2] | Potency [3] | outcome [4] | Potency [5] | Potency [6] | Potency [7] | Potency [8] | Potency [9] | Potency [10]
N[C@@H](Cc1cc(I)c(Oc2cc(I)c(O)c(I)c2)c(I)c1)C(=O)O | inactive | inactive | 8.4 nM (active) and 10.9 nM (active) | inactive | inactive | inactive |  |  |  | 
CCC(O)OCCCOC (configuration not stated) | inactive | inactive | inactive | inactive | inactive | inactive |  |  |  | 
O=c1[nH]c(=O)n([C@H]2CCCO2)cc1F | inactive | inactive | inactive | inactive | inactive | inactive |  |  |  | 
CCCCCOC(C)=O | inactive |  | inactive | inactive | inactive | inactive | inactive | inactive | inactive | inactive
CC1=CC(=O)NS(=O)(=O)O1 | inactive | inactive | inactive | inactive | inactive | inactive |  |  |  | 
C[C@H]1C[C@H]2[C@@H]3CCC4=CC(=O)C=C[C@]4(C)[C@@]3(F)[C@@H](O)C[C@]2(C)[C@@]1(O)C(=O)CO | inactive | inactive | inactive | inactive | inactive | inactive |  |  |  | 
Cc1cnc(C(=O)NCCc2ccc(S(=O)(=O)NC(=O)NC3CCCCC3)cc2)cn1 | inactive |  | inactive | inactive | inactive |  | inactive | inactive | inactive | inactive
CN(C)CCOCCN(C)C | inactive | inactive | inactive | inactive | inactive | inactive |  |  |  | 
FC(F)(F)c1ccc(Cl)c(Cl)c1 | inactive |  | inactive | inactive | inactive | inactive | inactive | inactive | inactive | inactive
COCCCOc1ccnc(CS(=O)c2nc3ccccc3[nH]2)c1C (configuration not stated) | inactive | 48.4 µM (active) | inactive | inactive | inactive | inactive |  |  |  | 
OC[C@H]1O[C@@](CO)(O[C@H]2O[C@H](CO)[C@@H](O)[C@H](O)[C@H]2O)[C@@H](O)[C@@H]1O | inactive |  | inactive | inactive | inactive | inactive | inactive | inactive | inactive | inactive
CC(c1cc2ccccc2s1)N(O)C(N)=O (configuration not stated) | inactive |  | inactive | inactive | inactive | inactive | inactive | inactive | inactive | inactive
Cc1cccnc1 | inactive | inactive | inactive |  | inactive | inactive |  |  |  | 
ON=C1CCCCC1 | inactive | inactive | inactive | inactive | inactive | inactive |  |  |  | 
CC(=O)CC(=O)Nc1ccccc1 | inactive | inactive | inactive | inactive | inactive | inactive |  |  |  | 
CC(C)c1ccc(S(=O)(=O)O)cc1 | inactive |  | inactive | inactive | inactive | inactive | inactive | inactive | inactive | inactive

SMILES | Potency [1] | Potency [2] | Potency [3] | outcome [4] | Potency [5] | Potency [6] | Potency [7] | Potency [8] | Potency [9] | Potency [10]
CC(C)(C)[C@@H](O)[C@@H](Cc1ccc(Cl)cc1)n1cncn1 | inactive | inactive | inactive | inactive | inactive | inactive |  |  |  | 
O=C(O)c1cc(C(=O)O)cc(S(=O)(=O)O)c1 | inactive | inactive | inactive | inactive | inactive | inactive |  |  |  | 
CC(C)(N)CO | inactive |  | inactive | inactive | inactive | inactive | inactive | inactive | inactive | inactive
CC1CCC(C(C)C)C(O)C1 (configuration not stated) | inactive | inactive | inactive | inactive | inactive | inactive |  |  |  | 
Cc1occc(=O)c1O | inactive | inactive | inactive and 50.9 µM (active) | inactive | inactive | inactive |  |  |  | 
CCCCN(CCCC)CCCC | inactive |  | inactive | inactive | inactive | inactive | inactive | inactive | inactive | inactive
CC(=O)CC(=O)Nc1ccccc1C | inactive |  | inactive | inactive | inactive | inactive | inactive | inactive | inactive | inactive
CCCCCCOCCO | inactive |  | inactive | inactive | inactive | inactive | inactive | inactive | inactive | inactive
COc1ccc(Nc2ccccc2)c(C)c1 | inactive |  | inactive | inactive | inactive | inactive | inactive | inactive | inactive | inactive
O=S1(=O)CC=CC1 | inactive |  | inactive | inactive | inactive | inactive | inactive | inactive | inactive | inactive
CCCCCCCCCCCCCCCO | inactive | inactive | inactive |  | inactive | inactive |  |  |  | 
CSCCC=O | inactive |  |  | inactive | inactive | inactive |  |  |  | 
CCCCC(CC)CO (configuration not stated) | inactive |  | inactive | inactive | inactive | inactive |  |  |  | 
CCCC(C)=O | inactive |  | inactive | inactive | inactive | inactive |  |  |  | 
O=C(O)c1ccccc1C(c1ccc(O)cc1)c1ccc(O)cc1 | inactive |  | inactive |  | inactive | inactive | inactive | inactive | inactive | inactive
